Assay outcomes: PubChem, The Scripps Research Institute Molecular Screening Center
SRC3 TRFRET art – flags TR-FRET format artefacts in PPARgamma SRC-3 recruitment agonist screen; TR-FRET artefact counter-screen, PPARgamma/SRC-3 format; hits give high values; TR-FRET ratio at 8 µM; 99,000 compounds, 0.39% hits; AID 1048
PPARg SRC-1 ag – agonists of human PPARgamma SRC-1 coactivator recruitment | activation, % at 8 µM | 200,000 compounds, 0.41% hits | AID 631 | PPARgamma-SRC-1 coactivator recruitment biochemical assay; in the data active means activation above about 19%
PPARg SRC-2 ag – agonists of SRC-2 recruitment by human PPARgamma | P37231 | PPARgamma LBD-SRC-2 recruitment, biochemical | activation, % at 8 µM | 200,000 compounds, 0.34% hits; in the data active means activation above about 22%
SRC1 TRFRET art – flags TR-FRET format artefacts in PPARgamma SRC-1 recruitment agonist screen | 99,000 compounds, 0.34% hits | TR-FRET detection artefact counter-screen, emission ratio; hits give high values | AID 1051 | TR-FRET ratio at 8 µM; in the data active means TR-FRET ratio above about 2300
PPARg SRC3 recr – PPARgamma-driven SRC-3 recruitment agonism; 200,000 compounds, 0.26% hits; activation, % at 8 µM; biochemical PPARgamma/SRC-3 coactivator recruitment assay; P37231; in the data active means activation above about 23%
TR-FRET SRC-2 ct – counter-screen for PPARgamma SRC-2 recruitment agonists: TR-FRET artefact; TR-FRET ratio at 8 µM; 200,000 compounds, 0.4% hits; hits give high values
PPARg SRC2 ag – confirmation of agonists of SRC-2 recruitment by human PPARgamma | shares compounds with PPARg SRC3 recr | biochemical SRC-2 recruitment by PPARgamma | activation, % at 8 µM | 790 compounds, 52% hits; in the data active means activation above about 22%
PPARg SRC1 ag – human PPARgamma SRC-1 recruitment agonism, confirmation; shares compounds with PPARg SRC3 recr; PPARgamma–SRC-1 coactivator recruitment biochemical assay; activation, % at 8 µM; 790 compounds, 43% hits; AID 1300; in the data active means activation above about 20%
PPARg SRC3 ag – human PPARgamma SRC-3 recruitment agonism, confirmation; 790 compounds, 29% hits; activation, % at 8 µM; biochemical PPARgamma-SRC-3 coactivator recruitment, agonist mode; shares compounds with PPARg SRC3 recr; in the data active means activation above about 24%
Each line names hits and unclear results; the compound was inactive in the other large screens (follow-up assays come after a bar, where shown). An excerpt weighted towards active compounds, which were near 0.9% of everything screened. Unless noted, no stated cut-off is given here; in the data, active means TR-FRET ratio above about 2000; inactive means the rest.

CN1/C(=C\C=C\C2=[N+](C)c3ccc4ccccc4c3C2(C)C)C(C)(C)c2ccccc21	PPARg SRC-1 ag 42, PPARg SRC-2 ag 84, PPARg SRC3 recr 70, TR-FRET SRC-2 ct 3050 (no result: SRC3 TRFRET art, SRC1 TRFRET art) | PPARg SRC2 ag 49 | PPARg SRC1 ag 39 | PPARg SRC3 ag 37
CCn1c(=O)cc(SCC(=O)N2CCC3(CC2)OCCO3)c2ccccc21	PPARg SRC-1 ag 65, PPARg SRC-2 ag 61, PPARg SRC3 recr 102, TR-FRET SRC-2 ct 2944 (no result: SRC3 TRFRET art, SRC1 TRFRET art) | PPARg SRC2 ag 37 | PPARg SRC1 ag 25 | PPARg SRC3 ag 26
COc1ccc(NP(=O)(Oc2ccccc2OC)Oc2ccccc2OC)cc1	PPARg SRC3 recr 27 | PPARg SRC2 ag inactive | PPARg SRC1 ag 25 | PPARg SRC3 ag inactive
CCCCCn1c(=O)c(C(=O)Nc2nc(CC(=O)OCC)cs2)c(O)c2ccccc21	none
COC(=O)c1c(N)n(Cc2ccc(OC)cc2)c2nc3ccccc3nc12	SRC1 TRFRET art 2577
O=C(O)c1cccc2nc3ccccc3nc12	none | PPARg SRC2 ag inactive | PPARg SRC1 ag inactive | PPARg SRC3 ag inactive
CN(C)c1ccc(/C=C/C=C2/C(=O)NC(=O)N(c3ccccc3)C2=O)cc1	SRC3 TRFRET art 2895, PPARg SRC-1 ag 49, PPARg SRC-2 ag 29, SRC1 TRFRET art 2995, PPARg SRC3 recr 50, TR-FRET SRC-2 ct 2441 | PPARg SRC2 ag 70 | PPARg SRC1 ag 47 | PPARg SRC3 ag 47
Cn1c(=O)n(CC(=O)N2CCC3(CC2)OCCO3)c(=O)c2ccccc21	none
COC(=O)c1ccccc1-n1c(C)nc2ccccc2c1=O	none (no result: SRC3 TRFRET art, SRC1 TRFRET art)
CN(C)/C=C/C(=O)C(Cl)(Cl)Cl	none
Clc1ccc(OCC#CCN2CCCCCC2)cc1	none
CC1COC2N=C(N[N+](=O)[O-])NC2O1 (stereo not drawn)	none
